For 14 compounds, IC50, IC90 and percent growth results are on record in the supplement of paper PMC5940239.

Structures are written as SMILES.

Broadly, the IC50 is the concentration that gives 50% inhibition. As a reminder, the IC90 is the concentration needed for an effect of 90%.

The subject of test [1] is Madurella mycetomatis MM55. To be noted: 7 days.
The test system of test [2] is Madurella mycetomatis MM55. Nature of the test: IC90; higher = less potent. To be noted: 7 days.
Test [3] relates to Madurella mycetomatis MM55. Nature of the test: percent growth relative to solvent control; higher = less inhibition, active = 20 or less. Particulars: 100 µM; 7 days.

For `Cc1nnc(NCc2cccc(Cl)c2)c2ccccc12`, the IC50 in test [1] was 29.1 µM. Besides, the concentration for an effect of 90% (IC90) in test [2] turned out to be 62.8 µM. Moreover, the percent growth in test [3] is -0.336% (active).
`COc1ccc(C(=N)N)cc1-c1cn(-c2ccc(C(=N)N)cc2)nn1` displayed a half-maximal inhibitory concentration (IC50) in test [1] of 56.6 µM. Further, the IC90 in test [2] was found to be 89.2 µM. Moreover, in test [3], the percent growth is -3.41% (active).
With `Nc1ncc(-c2cn[nH]c2)cc1-c1nc2cc(Cl)cnc2[nH]1`, the percent growth in test [3] is 127% (inactive).
The same measure, in the same setting: the same measure for `CCN(CC)S(=O)(=O)c1ccc(C(=O)Nc2cc(C)nn2-c2nc(C)c(C)c(=O)[nH]2)cc1`: 63% (inactive).
In turn, `c1ccc(Oc2ccc(-c3cc(C4CCOCC4)[nH]n3)cc2)cc1` showed a half-maximal inhibitory concentration (IC50) in test [1] of 35.6 µM. In test [2], this compound gave an IC90 of 57 µM. In addition, the percent growth in test [3] is 4.02% (active).
Turning to `CC(C)(C(=O)Nc1ccc(F)cc1)n1cc(-c2ccccc2F)cn1`, the half-inhibitory concentration (IC50) in test [1] is 56.2 µM. Moreover, in test [2], the IC90 is 96.1 µM. The percent growth in test [3] was 6.9% (active).
On to `Cc1cc(NC(=O)c2ccc(S(=O)(=O)N(Cc3ccccc3)C(C)C)cc2)no1`, for which, in test [3], the percent growth is 92.5% (inactive).
Still for that read-out and setting: next, `CS(=O)(=O)c1ccccc1C(=O)N(Cc1ccccc1)c1ccccc1`: 91% (inactive).
In test [1], `Cc1cc(NCC(C)C)c2n[nH]c(-c3ccccc3)c2n1` registered an IC50 of 52.5 µM. For the same compound, the IC90 in test [2] worked out at 89.3 µM. For the same compound, in test [3], the percent growth is -1.5% (active).
Take `COc1cccc2c(C)nc(N=C(N)N)nc12`: the percent growth in test [3] is 96.9% (inactive).
Take `Clc1ccc(-n2cc(COc3ccnc4ccccc34)nn2)cc1`: the percent growth in test [3] was 63% (inactive).
In test [1], `CCOc1ccc2cc(-c3nn(CC4CCN(C)CC4)c4ncnc(N)c34)ccc2c1` gave an IC50 of 51.8 µM. The same compound gave a 90% effect concentration (IC90) in test [2] of 87.8 µM. Also, the percent growth in test [3] is -3.52% (active).
Taken in the same sequence, the figures for `CC(C)(C)n1nc(-c2ccccc2)c2c(N)ncnc21` were 49.4 µM, 96.4 µM and 10.4% (active).
Taken in the same sequence, the figures for `CCOC(=O)c1c(NC(=O)c2c(F)c(F)c(F)c(F)c2F)sc(C(N)=O)c1C` were 60.5 µM, 92.8 µM and 1.26% (active).
